# Laboratory results published in the supplement of paper PMC3334620.
# The full ranking holds about 33,000 sequences; the median of “E-score (-0.5 to 0.5)” is about -0.011, and the highest 2% start at about 0.28. The entries come from a sample that favours the highest values as a whole.
# Biological target: T1, Gcr1 (UniProt P07261)
# T1 sequence: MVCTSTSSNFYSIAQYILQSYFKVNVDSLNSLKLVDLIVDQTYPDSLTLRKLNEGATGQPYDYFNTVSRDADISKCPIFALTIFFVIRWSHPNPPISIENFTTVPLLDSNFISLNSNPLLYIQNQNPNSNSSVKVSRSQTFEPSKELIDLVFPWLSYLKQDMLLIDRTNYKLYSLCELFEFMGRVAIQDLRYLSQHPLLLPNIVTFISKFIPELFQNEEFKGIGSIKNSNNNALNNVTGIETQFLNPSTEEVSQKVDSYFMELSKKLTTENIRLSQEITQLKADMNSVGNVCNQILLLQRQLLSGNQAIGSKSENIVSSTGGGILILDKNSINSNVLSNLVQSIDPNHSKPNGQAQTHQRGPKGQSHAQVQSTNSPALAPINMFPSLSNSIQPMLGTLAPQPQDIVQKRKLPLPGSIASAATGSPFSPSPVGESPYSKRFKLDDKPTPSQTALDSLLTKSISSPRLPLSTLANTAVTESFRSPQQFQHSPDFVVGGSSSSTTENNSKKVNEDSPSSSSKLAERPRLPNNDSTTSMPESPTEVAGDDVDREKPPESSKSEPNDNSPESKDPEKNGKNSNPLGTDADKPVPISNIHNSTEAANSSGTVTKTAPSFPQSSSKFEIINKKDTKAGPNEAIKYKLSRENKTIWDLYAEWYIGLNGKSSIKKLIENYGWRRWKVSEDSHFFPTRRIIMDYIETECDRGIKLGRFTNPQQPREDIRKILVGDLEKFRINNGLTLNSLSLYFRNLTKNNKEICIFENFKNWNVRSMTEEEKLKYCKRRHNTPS
# Experiment: PBM E-score (8-mer binding enrichment) (E-score (-0.5 to 0.5)); higher = stronger / more preferred TF binding
# Conditions: protein concentration: 100 nM; construct: GST-full length
# Outline: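 PURExpress in vitro transcription/translation supplied GST-tagged yeast transcription factors, either full-length or DNA-binding domain. Applied at about 100-200 nM to universal all-10-mer Agilent arrays double-stranded by primer extension, the bound protein was detected with fluorescent anti-GST. E-scores, modified Wilcoxon-Mann-Whitney statistics, were given by the Universal PBM Analysis Suite to ungapped eight-base words pooled with their reverse complements after masliner normalisation.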
row,Sequence,PBM E-score
1,CTCGGTAA,-0.22
2,GATAACCC,-0.017
3,CGCACCCA,0.236
4,GCCGAATA,0.2
5,CCAATACC,0.205
6,AGGCTTCG,0.00576
7,AACGCCGC,0.123
8,CAACTTAC,-0.127
9,CGAAGCCC,0.268
10,CCCCAGAG,-0.0817
11,CGTGGGCC,-0.23
12,ACTGGAAT,0.415
13,CAGGATGA,0.0175
14,GTATGTCA,0.136
15,CCACCCTA,0.0045
16,GGCTTCAC,-0.14
17,AGAGCTTC,0.267
18,CCTTGATA,-0.0119
19,ATCATAGG,0.0674
20,CGGCTGGA,0.0497
21,CCCACGAG,-0.0381
22,CTCGGGGC,-0.101
23,CTGGGCAC,0.239
24,CATGCGTC,-0.0513

row,Sequence,PBM E-score
1,GAATTCCC,0.116
2,CGACCGAC,0.0935
3,AACTGTGC,-0.181
4,TGATTCCA,0.0933
5,AGGAAGCA,0.13
6,GGAATTCC,0.426
7,CCGGCTGA,-0.138
8,TAATCCAA,0.134
9,AAGTGGCA,0.238
10,AAACAAGG,0.16
11,CCCGGTCC,-0.0935
12,GATCTGAA,-0.0028
13,AGGCGCCC,0.384
14,CTAACCAG,0.0668
15,GTCAGGTA,0.091
16,AAGCGTCA,-0.0114
17,GGGTTCAA,-0.101
18,ACTACTCC,0.0438
19,GAACGCTA,-0.111
20,CTAAACGA,-0.00769
21,CGACCCCC,-0.203
22,AATCCAAA,0.205
23,GGAAACCC,0.106
24,ACTGTGCT,-0.231

row,Sequence,PBM E-score
1,GAATTTCC,0.082
2,CTGTCTTC,0.00215
3,CGACGCTA,0.0406
4,CTCACACA,0.1
5,GACTGGAC,0.0539
6,GGTGTTCA,0.106
7,TGGCGCCA,0.37
8,TTTCCAAA,0.178
9,ACAGGAAA,0.125
10,GCATCCTA,0.4
11,ATCCGCTC,0.0142
12,TGGATAAA,0.11
13,AACCCAGG,0.056
14,CAATAGCG,0.025
15,GGGAACGA,-0.0791
16,AGCGCCAA,0.124
17,AGAAGCTG,0.348
18,ATCTAGCC,0.0906
19,CACCACTG,0.167
20,CTGGATCA,-0.0687
21,ACTTCCAG,0.377
22,CAGGCAGG,-0.143
23,AACCAGAA,0.281
24,CGTAAGAA,-0.113

row,Sequence,PBM E-score
1,AGTATCTA,-0.103
2,GCCGTCCC,-0.0711
3,CTTGGTGC,0.116
4,CCACCCAC,-0.0236
5,AGGCAGTA,-0.0662
6,CACGCAGC,0.295
7,AGGTTTTC,0.0618
8,CACAGAGG,-0.185
9,AGTTTTAT,0.112
10,AGCCCCCG,-0.0643
11,AATAATGA,0.0865
12,AAGAAAAA,0.164
13,AGCATCAC,0.00094
14,GGCGCCTA,0.385
15,AAAGGGTG,-0.0719
16,CCGAAGCC,0.136
17,ATTTCCAA,0.0988
18,ACAAGAAT,0.252
19,ATGGCATC,0.175
20,AGCGCCCA,0.183
21,ACTATTTA,0.293
22,ACCGAATA,-0.0481
23,ACTTCTTA,0.104
24,GAGGATGA,-0.0555

row,Sequence,PBM E-score
1,ATGGCGTC,0.319
2,GTAGTGTA,-0.0351
3,AATTCCAA,0.308
4,AGTTCCAT,-0.107
5,GAGCTGCC,0.187
6,GCACCTGA,0.0656
7,ATCCAAAC,-0.03
8,CAGATACA,0.0958
9,CTTTAGGA,0.249
10,CGGTGCCC,0.231
11,AGGGCTTA,-0.262
12,CAAAGGCG,-0.134
13,AGACGGAA,-0.0525
14,AGATCGAT,-0.137
15,AGGAACCA,0.203
16,GTTCTCAA,-0.129
17,GTCGCCTA,0.0571
18,AGGCCTAG,-0.214
19,CAGTGGAA,0.244
20,GGGAACCC,0.336
21,TCAAGGCA,-0.127
22,TCTTCTAA,0.329
23,CAAGCGCG,-0.0724
24,GCTGCCAA,0.31

row,Sequence,PBM E-score
1,AAGACGCG,0.278
2,CCTCTATA,0.266
3,GATCCCAC,0.235
4,AGCAGCCT,0.369
5,AACCAGTG,-0.195
6,CTAGCTTC,0.316
7,CTACGCAG,0.0122
8,CTCCAGCC,-0.183
9,AGGGCTTG,-0.209
10,GCACGCCA,-0.0682
11,CGGCACCA,0.245
12,CTCTGCAC,-0.0576
13,AGGCTGGA,-0.133
14,TTAACCAA,-0.0373
15,ACGTAGCT,0.282
16,ACACAAAA,0.141
17,GACTGGAA,0.325
18,ATAGCATC,0.0848
19,ACGAAGAA,-0.0157
20,AATAGACA,-0.116
21,TACAGGTA,0.0633
22,ACCGAGTC,-0.306
23,CACGGTAA,-0.233
24,ATAGTAGC,0.286

row,Sequence,PBM E-score
1,GCCAGCGA,-0.0966
2,CCAGTAAG,0.222
3,AGCAGCTA,0.273
4,CCGATTCA,-0.00017
5,ATTCCAAT,0.299
6,ACTTTAAA,0.0642
7,CATTTTAA,0.252
8,CACGCTGA,-0.0481
9,AGGCTACC,0.0739
10,TGCGCCCA,0.0933
11,CCTATAGA,0.286
12,AAAGCGCG,-0.0766
13,ACGAAGCT,0.399
14,ACAAGAAA,0.155
15,AGTGGTGG,0.305
16,CGCGCCTA,0.258
17,AATCCGTC,-0.0275
18,CTTCCACA,0.349
19,GCACCCTA,0.297
20,CGGACGCC,0.416
21,ACGGCGCA,-0.265
22,AAATCAAA,0.0655
23,GGCTGCAA,0.128
24,TGATACCA,0.107

row,Sequence,PBM E-score
1,AGGTTGCG,0.136
2,CAACTGGC,0.0226
3,GATTGGAA,0.258
4,CAGCATCG,0.0157
5,CGTTCTAG,0.0647
6,AGAGGATC,0.024
7,CGAGCCAA,-0.00353
8,GCGGGGCC,0.131
9,ATCGTCCA,0.0357
10,ACAGCAGT,-0.0218
11,AGACGCTA,0.293
12,ATCCTAAA,0.211
13,AGCTGCCC,0.217
14,CTGGCAGA,0.0263
15,CGCCAAAG,0.0195
16,CTCTGGAA,0.256
17,CCGGCGTA,-0.139
18,AGCTGCCT,0.32
19,ACAGGACG,0.26
20,AGGTATCC,0.28
21,CGGACACC,0.0465
22,GGTCGGAC,-0.206
23,GAAGACGC,0.304
24,CAATGGCA,-0.159

row,Sequence,PBM E-score
1,ACGGTGTC,-0.168
2,CGGCTACC,0.0369
3,GATTCCCC,0.289
4,GTAGGAAC,0.0386
5,AAGGTGCC,0.144
6,ATCCAAAG,0.189
7,CGATCTTA,-0.045
8,ATGGAACC,0.294
9,TGGCACCA,0.321
10,GCGGCAAC,0.0813
11,ACTGTAGA,-0.079
12,AATGGAAG,0.27
13,GCGGCACC,0.324
14,CAGCCCTC,-0.0883
15,ACTCGTTC,-0.0676
16,TCTTCCAA,-0.0111
17,CTATATTA,0.307
18,CTGGATTA,0.246
19,GCAGGCCC,-0.133
20,AATACAAG,0.293
21,CCAGATCC,0.185
22,CCGGCAAG,-0.101
23,AGGCGAGC,-0.0288
24,CCTTGGCC,-0.327

row,Sequence,PBM E-score
1,AACCAGTA,0.315
2,CGGCAGAC,-0.254
3,GACGGCGC,-0.0687
4,ATTACAGA,0.053
5,TATAGGAA,0.318
6,GGGGGCGA,-0.0875
7,CGCCTGAA,0.143
8,CACGGAGC,0.101
9,CGGGAACG,-0.0928
10,CGCCATTC,0.0469
11,GCGATCAC,-0.0279
12,CAACCCAG,0.00319
13,AAGTGGAG,0.141
14,CGACGCCC,0.287
15,GAACCGGA,0.183
16,GGGCACCA,0.364
17,AAATCTGG,0.292
18,GATGCTAC,0.338
19,CGGAATCC,0.417
20,ACTGGACT,0.134
21,CAAAATTC,0.306
22,CATCCAGA,0.268
23,CGACATTA,0.306
24,GGCAGCCA,0.422
